Our source for the growth values is PubChem BioAssay (NCI).

The structures appear in SMILES notation. The panel holds about 83,000 compounds, 20% with a hit somewhere; the sample as a whole holds those more often.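 96-well plates, one dose, 48 hours. Percent growth reported; active if below 10.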 A number with no mark means an inactive call. Activity calls are given as the source filed them.

One experiment relates to SF-268 CNS. As to the kind of experiment: NCI-60 one-dose screen, 48 h (100 = growth as untreated, 0 = no growth, -100 = all killed). The following applies: 10 µM unless noted.
Consider `O=C(CCCCC(=O)N/N=C\c1ccccc1O)N/N=C\c1ccccc1O`, for which the growth was 40%.

Consider `COc1cc(-c2nc(C(=O)NCC(=O)NO)nn2-c2ccc(Cl)cc2)cc(OC)c1OC`, for which the growth is 104%.

For `O=c1ccccc(-c2ccc(Br)cc2)c1O`, the growth was 12.8%.

For `Cc1cc2nc(NC(=O)CN3CCN(CCN4C(=O)c5cccc6cccc(c56)C4=O)CC3)sc2cc1C`, the growth is 86.3%.

In the case of `COc1cc(C(=O)/C=C/c2cccnc2Nc2ccc(Cl)cc2)cc(OC)c1OC`, the growth is -87.7% (active).

For the molecule `COc1ccc(-c2nnc(SCC(=O)c3ccc(Cl)cc3)o2)cc1`, the growth was 101%.

`COc1cc(/C=C/C(=O)Nc2cccnc2Nc2ccc(F)cc2)cc(OC)c1OC`: the growth is 102%.

Turning to `O=C1/C(=C/c2ccccc2O)N=C2SCCCN12`, the growth was 99.5%.

With `CC(C)(CCCN=C(N)Nc1ccc(Cl)cc1)c1ccc(F)cc1`, the growth is 72.6%.

For the molecule `CCCCC[C@H]1C/C=C2/C(=O)C=C[C@@H]2C/C=C\CCCC(=O)O1`, the growth is 3.72% (active).

Take `COc1ccc2c(c1)C(=O)/C(=C/c1ccccn1)CC2`: the growth was 90.8%.

Take `C=C1C(=O)O[C@H]2[C@H]1CC/C(COC(=O)NCCc1ccc(OC)c(OC)c1)=C\CC[C@@]1(C)O[C@@H]21`: the growth is 80.3%.

On to `COc1cc(-c2nn(-c3ccc(Br)cc3)cc2C(=O)O)ccc1O`, for which the growth is 87.8%.

`CCCCCC(=O)Oc1ccc(/C(=C(\C)c2ccc(OC)cc2)c2ccc(OCCN3CCCCC3)cc2)cc1`: the growth is 71.1%.

As to `COC(=O)[C@@H]1CCCN1C(=O)[C@@H]1CCCN1C(=O)[C@H](Cc1ccccc1)NC(=S)Nc1cc(C(F)(F)F)cc(C(F)(F)F)c1`, the growth was 35%.

For the molecule `CCOc1ccc(C(C)=O)cc1NC(=O)c1cccc(-c2nnn(CC)n2)c1`, the growth was 59%.

`O=[N+]([O-])c1ccccc1/C=N\NC(=S)N/N=C/c1ccccc1[N+](=O)[O-]`: the growth was 41%.

For `O=[N+]([O-])c1ccc2c(c1)Cc1cc(F)ccc1-2`, the growth was 111%.

With `CC(=O)OC[C@H]1O[C@H](OC(C)=O)[C@H](NC(=O)/C=C/CCl)[C@@H](OC(C)=O)[C@@H]1OC(C)=O`, the growth was 89.3%.

In the case of `CCC#CC[C@H](O)C/C=C1/C(=O)C=C[C@@H]1C/C=C\CCCC(=O)OC`, the growth is 23.8%.

For `CC/C=C\C[C@H](O)C/C=C1/C(=O)C=C[C@@]1(C)C/C=C\CCCC(=O)OC`, the growth was 106%.

`CC[N+](CC)=c1sc2c(s1)C(c1ccc(Cl)cc1)Oc1ccc(Cl)cc1-2` (stereo not drawn): the growth is 24%.

With `COc1cccc(-c2nc(SCC(=O)Nc3ccc(C(=O)/C=C/c4ccc(OC)c(OC)c4)cc3)[nH]c(=O)c2C#N)c1`, the growth was 82.9%.

Take `COc1ccc(CN2c3ccccc3Oc3ccccc32)cc1O`: the growth was 57.4%.

For `C=C1C(=O)O[C@H]2[C@H]1CC/C(C=Nc1ccc(C(F)(F)F)cc1N)=C\CC[C@@]1(C)O[C@@H]21`, the growth is 23.7%.

On to `COc1ccc2c(c1)C(=O)/C(=C/c1cccnc1)CC2`, for which the growth was 94.2%.

With `Clc1ccc2c(NCCCCNc3nc(N4CCOCC4)nc4ccccc34)ccnc2c1`, the growth is 43%.

On to `COc1ccccc1Nc1nc(-c2cc3cccc(C(F)(F)F)c3oc2=O)cs1`, for which the growth is 26.2%.

Take `CCc1c(Nc2ccccc2C)nc(N)[nH]c1=O`: the growth is 101%.

On to `O=c1oc2c(C(F)(F)F)cccc2cc1-c1csc(Nc2ccc(OCCF)cc2)n1`, for which the growth was 23.3%.

`COc1ccc(CN2c3ccccc3Sc3ccccc32)c(C(F)(F)F)c1`: the growth was 56.4%.

In the case of `COc1cc2c(cc1O)CC[C@@H]1[C@@H]2CC[C@]2(C)[C@@H](OCCN(C)C)CC[C@@H]12`, the growth was 56.2%.

Take `CCNc1ncnc2c1cnn2C1CCCO1` (stereo not drawn): the growth is 96.9%.

With `NC(=NCCCC1(c2ccccc2)CCCC1)Nc1ccc(Cl)cc1`, the growth was 58.5%.

In the case of `CCOc1ccc(-n2nc(C(=O)Nc3cc(OC)c(OC)c(OC)c3)nc2-c2cc(OC)c(OC)c(OC)c2)cc1`, the growth is 92.1%.

`COc1ccc(CN2c3ccccc3Sc3ccccc32)cc1O`: the growth was 45.6%.

As for `NCCNc1nc(Nc2ccc(-c3nc4ccccc4[nH]3)cc2)c2cn[nH]c2n1`, the growth is 68.1%.

With `COc1cccc2c1C(=O)c1c(O)c3c(c(O)c1C2=O)C[C@](O)(C(=O)CO)C[C@H]3O[C@@H]1C[C@@H](NC(=O)CCCCCN(C)C2(c3ccc(F)cc3)CC3CCC2C3)[C@H](O)[C@@H](C)O1` (stereo partly drawn), the growth is 36.1%.

With `CC(O)CN(CC(C)O)c1ccc2c(c1)Cc1cc([N+](=O)[O-])ccc1-2` (stereo not drawn), the growth is 85.2%.

The next experiment deals with SF-295 CNS. Described as above. The following applies: 10 µM unless noted.
For `O=C(CCCCC(=O)N/N=C\c1ccccc1O)N/N=C\c1ccccc1O`, the growth was 37.9%.

Turning to `COc1cc(-c2nc(C(=O)NCC(=O)NO)nn2-c2ccc(Cl)cc2)cc(OC)c1OC`, the growth was 107%.

On to `O=c1ccccc(-c2ccc(Br)cc2)c1O`, for which the growth is 17.9%.

As for `Cc1cc2nc(NC(=O)CN3CCN(CCN4C(=O)c5cccc6cccc(c56)C4=O)CC3)sc2cc1C`, the growth was 91.2%.

Consider `COc1cc(C(=O)/C=C/c2cccnc2Nc2ccc(Cl)cc2)cc(OC)c1OC`, for which the growth was 7.32% (active).

Consider `COc1ccc(-c2nnc(SCC(=O)c3ccc(Cl)cc3)o2)cc1`, for which the growth is 101%.

Turning to `COc1cc(/C=C/C(=O)Nc2cccnc2Nc2ccc(F)cc2)cc(OC)c1OC`, the growth was 94.2%.

As for `O=C1/C(=C/c2ccccc2O)N=C2SCCCN12`, the growth was 98.6%.

As for `CC(C)(CCCN=C(N)Nc1ccc(Cl)cc1)c1ccc(F)cc1`, the growth was 53.1%.

`CCCCC[C@H]1C/C=C2/C(=O)C=C[C@@H]2C/C=C\CCCC(=O)O1`: the growth was -33.5% (active).

On to `COc1ccc2c(c1)C(=O)/C(=C/c1ccccn1)CC2`, for which the growth was 78.2%.

As to `C=C1C(=O)O[C@H]2[C@H]1CC/C(COC(=O)NCCc1ccc(OC)c(OC)c1)=C\CC[C@@]1(C)O[C@@H]21`, the growth was 95.8%.

Consider `COc1cc(-c2nn(-c3ccc(Br)cc3)cc2C(=O)O)ccc1O`, for which the growth is 101%.

In the case of `CCCCCC(=O)Oc1ccc(/C(=C(\C)c2ccc(OC)cc2)c2ccc(OCCN3CCCCC3)cc2)cc1`, the growth is 38.9%.

On to `COC(=O)[C@@H]1CCCN1C(=O)[C@@H]1CCCN1C(=O)[C@H](Cc1ccccc1)NC(=S)Nc1cc(C(F)(F)F)cc(C(F)(F)F)c1`, for which the growth was 92.9%.

As to `CCOc1ccc(C(C)=O)cc1NC(=O)c1cccc(-c2nnn(CC)n2)c1`, the growth was 7.49% (active).

For `O=[N+]([O-])c1ccccc1/C=N\NC(=S)N/N=C/c1ccccc1[N+](=O)[O-]`, the growth is 29.8%.

As to `O=[N+]([O-])c1ccc2c(c1)Cc1cc(F)ccc1-2`, the growth was 96.5%.

As for `CC(=O)OC[C@H]1O[C@H](OC(C)=O)[C@H](NC(=O)/C=C/CCl)[C@@H](OC(C)=O)[C@@H]1OC(C)=O`, the growth is 87.5%.

Take `CCC#CC[C@H](O)C/C=C1/C(=O)C=C[C@@H]1C/C=C\CCCC(=O)OC`: the growth was -25.6% (active).

As for `CC/C=C\C[C@H](O)C/C=C1/C(=O)C=C[C@@]1(C)C/C=C\CCCC(=O)OC`, the growth was 107%.

For the molecule `CC[N+](CC)=c1sc2c(s1)C(c1ccc(Cl)cc1)Oc1ccc(Cl)cc1-2` (stereo not drawn), the growth is 2.98% (active).

In the case of `COc1cccc(-c2nc(SCC(=O)Nc3ccc(C(=O)/C=C/c4ccc(OC)c(OC)c4)cc3)[nH]c(=O)c2C#N)c1`, the growth was 94.5%.

With `COc1ccc(CN2c3ccccc3Oc3ccccc32)cc1O`, the growth is 14.5%.

Regarding `C=C1C(=O)O[C@H]2[C@H]1CC/C(C=Nc1ccc(C(F)(F)F)cc1N)=C\CC[C@@]1(C)O[C@@H]21`, the growth was 45.4%.

As to `COc1ccc2c(c1)C(=O)/C(=C/c1cccnc1)CC2`, the growth was 84.2%.

Regarding `Clc1ccc2c(NCCCCNc3nc(N4CCOCC4)nc4ccccc34)ccnc2c1`, the growth is -5.21% (active).

For the molecule `COc1ccccc1Nc1nc(-c2cc3cccc(C(F)(F)F)c3oc2=O)cs1`, the growth was 3.82% (active).

`CCc1c(Nc2ccccc2C)nc(N)[nH]c1=O`: the growth was 105%.

With `O=c1oc2c(C(F)(F)F)cccc2cc1-c1csc(Nc2ccc(OCCF)cc2)n1`, the growth was 4.4% (active).

Consider `COc1ccc(CN2c3ccccc3Sc3ccccc32)c(C(F)(F)F)c1`, for which the growth was 2.22% (active).

In the case of `COc1cc2c(cc1O)CC[C@@H]1[C@@H]2CC[C@]2(C)[C@@H](OCCN(C)C)CC[C@@H]12`, the growth is -4.56% (active).

For the molecule `CCNc1ncnc2c1cnn2C1CCCO1` (stereo not drawn), the growth is 101%.

As for `NC(=NCCCC1(c2ccccc2)CCCC1)Nc1ccc(Cl)cc1`, the growth was 10%.

Regarding `CCOc1ccc(-n2nc(C(=O)Nc3cc(OC)c(OC)c(OC)c3)nc2-c2cc(OC)c(OC)c(OC)c2)cc1`, the growth is 95.9%.

As for `COc1ccc(CN2c3ccccc3Sc3ccccc32)cc1O`, the growth was 4.23% (active).

For the molecule `NCCNc1nc(Nc2ccc(-c3nc4ccccc4[nH]3)cc2)c2cn[nH]c2n1`, the growth was 62.9%.

Turning to `COc1cccc2c1C(=O)c1c(O)c3c(c(O)c1C2=O)C[C@](O)(C(=O)CO)C[C@H]3O[C@@H]1C[C@@H](NC(=O)CCCCCN(C)C2(c3ccc(F)cc3)CC3CCC2C3)[C@H](O)[C@@H](C)O1` (stereo partly drawn), the growth is -87.9% (active).

With `CC(O)CN(CC(C)O)c1ccc2c(c1)Cc1cc([N+](=O)[O-])ccc1-2` (stereo not drawn), the growth is 90.3%.
